A short description of assay [1]: qHTS assay to identify small molecule antagonists of the vitamin D receptor (VDR) signaling pathway - cell viability counter screen (AID 743225). Note: nearly all actives have a fitted effect of over 50% in size. Put shortly: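 VDR-UAS-bla HEK 293T cells were plated and incubated 4 h at 37C, then dosed with compound plus 3 nM (final) 1-alpha,25-dihydroxyvitamin D3 for 16 h. After the 2 h beta-lactamase read, viability in the same wells was read as CellTiter-Glo luminescence after 30 min at room temperature.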

Assay [2] can be described thus: qHTS assay to identify small molecule agonists of the NFkB signaling pathway (AID 1159509; active = well fitted curve in the direction sought with a large enough effect in the signal ratio in the repeat runs, not every such curve was filed as active; the % refers to the signal ratio; note: series mostly up to about 61 µM). Put shortly:
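After overnight attachment, reporter cells received test compounds, DMSO or positive controls and were incubated 5 hr at 37 C. FRET substrate was then added for 1.5 hr at room temperature before dual-emission fluorescence reading.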
(In general: In qHTS, concentration-response curves come from the screen itself.)

The nature of assay [3]: qHTS assay to identify small molecule agonists of the endoplasmic reticulum stress response signaling pathway (AID 1159516; active = well fitted activation curve with a large enough effect in the signal ratio in the repeat runs, not every such curve was filed as active; the % refers to the signal ratio). The gist of the method: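 Tox21 10K library screened in quantitative HTS format on ESRE-bla HeLa cells, a beta-lactamase reporter under ER stress response element control; 5 hr treatment, FRET read.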
Assay [4] can be described thus: qHTS assay to identify small molecule agonists of the endoplasmic reticulum stress response signaling pathway - cell viability counter screen (AID 1159517; calls by dose curve; note: series mostly up to about 61 µM; nearly all actives have a fitted effect of over 50% in size). The gist of the method: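 Luminescence readout: CellTiter-Glo, 30 min RT, same wells as the ESRE-bla reporter read. HeLa ESRE-bla, 1,500 cells/well, o/n 37 C; cpd 5 hr 37 C/5% CO2.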
The nature of assay [5]: qHTS assay to identify small molecule antagonists of the retinoid-related orphan receptor gamma (ROR-gamma) signaling pathway - cell viability counter screen (AID 1159520). Note: nearly all actives have a fitted effect of over 50% in size. Put shortly: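 Tet-on ROR gamma CHO cells (1,000/well) were plated 4 hr, given compounds in DMSO for 2 hr at 37 C, then induced with 1 uM final doxycycline for 16 hr. Viability was read as ATP by CellTiter-Glo luminescence after 30 min.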

In assay [6] the target is Nuclear receptor ROR-gamma (Homo sapiens) (UniProt P51449). As to the kind of experiment: qHTS assay to identify small molecule antagonists of the retinoid-related orphan receptor gamma (ROR-gamma) signaling pathway (AID 1159521; note: nearly all actives have a fitted effect of over 50% in size; note: potency is the fitted concentration of half-maximal effect). Put shortly:
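Tet-on ROR-gamma CHO cells with ROR response element-luciferase reporter; compounds added 2 hr before 1 uM doxycycline induction, then 16 hr at 37 C. Antagonism scored as decreased ONE-Glo luminescence.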

Assay [7] in a line: qHTS assay to identify small molecule agonists of the AP-1 signaling pathway - cell viability counter screen (AID 1159525; calls by dose curve; note: nearly all actives have a fitted effect of over 55% in size). The gist of the method: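 ME-180 AP-1-bla, 2500 cells/well, Opti-MEM + 0.5% dialyzed FBS; overnight 37 °C; cpd 15-pt titration, 5 h 37 °C; CellTiter-Glo 30 min RT; luminescence read; normalised to TOAB and DMSO controls.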
Assay [8] in a line: qHTS assay to identify small molecule agonists of the RXR signaling pathway - cell viability counter screen (AID 1159529). Put shortly: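 RXR-alpha-UAS-bla HEK 293T cells in medium with 2% charcoal-stripped FBS were pre-incubated 5 hr, then compound-treated 16 hr at 37 C. Viability was read by CellTiter-Glo luminescence in the same wells as the beta-lactamase assay, with tetraoctyl ammonium bromide as positive control.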

Assay [9] is described as follows: qHTS assay to identify small molecule antagonists of the retinoid acid receptor (RAR) signaling pathway - cell viability counter screen (AID 1159551). Note: nearly all actives have a fitted effect of over 35% in size. The gist of the method: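 Cytotoxicity counter screen in C3RL4 cells: 6 h compound exposure with 1 uM retinol (final), viability from cellular ATP by luminescence.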
Assay [10] in a line: qHTS assay to identify small molecule agonists of the retinoic acid receptor (RAR) signaling pathway (AID 1159553). The gist of the method: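 Agonist activity was scored in C3RL4 cells bearing a retinoic acid response element luciferase construct. Cells were treated with compounds for 6 hr at 37 C, and luciferase signal was measured as luminescence.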
Assay [11] in a line: qHTS assay to identify small molecule agonists of the vitamin D receptor (VDR) signaling pathway - cell viability counter screen (AID 743224). Put shortly:
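Viability is measured in the same wells as the VDR-bla reporter assay: after 16 h compound treatment and 2 h substrate loading, CellTiter-Glo is added and luminescence read 30 min later.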

Assay [12] is described as follows: qHTS assay to identify small molecule agonists of the AP-1 signaling pathway (AID 1159526; calls by dose curve).
Assay [13] addresses Retinoic acid receptor RXR-alpha (Homo sapiens) (UniProt P19793). As to the kind of experiment: qHTS assay to identify small molecule agonists of the RXR signaling pathway (AID 1159527; calls by dose curve; note: nearly all actives have a fitted effect of over 35% in size). Put shortly:
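GeneBLAzer RXR-alpha-UAS-bla HEK 293T cells in 2% charcoal-stripped FBS medium were exposed to compounds for 16 hr at 37 C in agonist mode. Beta-lactamase reporter read as 460/530 nm FRET ratio after 2 hr substrate loading.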

Assay [14] is described as follows: qHTS assay to identify small molecule antagonists of the retinoic acid receptor (RAR) signaling pathway (AID 1159552; note: nearly all actives have a fitted effect of over 50% in size). The gist of the method:
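Retinol signaling pathway inhibitors screened in C3RL4 RARE-luciferase reporter cells seeded overnight at 37 C, then compounds added with 1 uM (final) retinol as pathway substrate. After 6 hr at 37 C, luciferase luminescence read after 30 min at room temperature.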

The nature of assay [15]: qHTS assay to identify small molecule antagonists of the estrogen related receptor (ERR) signaling pathway - cell viability counter screen (AID 1224818).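 Note: series mostly up to about 46 µM; viability measured after 17.5 h of compound exposure.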 The gist of the method:
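Cells carrying the ERR pathway reporter were seeded and incubated for 6 hours before compound addition. After a 17.5-hour exposure at 37 C, live-cell protease activity was measured by CellTiter-Fluor fluorescence following 30 minutes of incubation.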

Assay [16] in a line: qHTS assay to identify small molecule antagonists of the estrogen related receptor (ERR) signaling pathway (AID 1224819). Put shortly: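 Compounds dissolved in DMSO were pin-transferred onto ERR cells that had been plated 6 h earlier, and cells were then incubated 18 h at 37 C; signal was luciferase luminescence via One-Glo.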
Assay [17] is described as follows: qHTS assay to identify small molecule agonists of the estrogen related receptor (ERR) signaling pathway (AID 1224820). Put shortly:
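Quantitative HTS of the LOPAC library used NTP ERR reporter cells treated 18 h at 37 C. Signal is luminescence after One-Glo addition and a 30 min room-temperature incubation.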

The nature of assay [18]: qHTS assay to identify small molecule antagonists of the estrogen related receptor signaling pathway with the pleiotropic PPARgamma coactivator (PGC) cell viability counter screen (AID 1224822; note: series mostly up to about 46 µM). The gist of the method: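 Seed PGC/ERR cells (2,000/well); incubate 6 h at 37 C/5% CO2; pin-transfer compounds in DMSO; incubate 17.5 h at 37 C; add CellTiter-Fluor; after 30 min read fluorescence.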

Assay [19] in a line: qHTS assay to identify small molecule agonists of the estrogen related receptor signaling pathway with the pleiotropic PPARgamma coactivator (PGC) (AID 1224823). Put shortly: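 Cell-based luciferase assay in the NTP-supplied PGC/ERR line, 2,000 cells/well; 18 h compound exposure at 37 C, luminescence after One-Glo.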

Inconclusive results are not listed. Activity calls are given as the source filed them. Unless noted, calls come from the whole dose curve; as a rule, active = well fitted curve in the direction sought with a large enough effect in the repeat runs; inconclusive = weak or mixed curves; inactive = no such curve, though single readings can be large; an effect the other way counts as inactive or inconclusive.

Chain of Retinoic acid receptor RXR-alpha (Homo sapiens) (P19793 whole entry, looked up): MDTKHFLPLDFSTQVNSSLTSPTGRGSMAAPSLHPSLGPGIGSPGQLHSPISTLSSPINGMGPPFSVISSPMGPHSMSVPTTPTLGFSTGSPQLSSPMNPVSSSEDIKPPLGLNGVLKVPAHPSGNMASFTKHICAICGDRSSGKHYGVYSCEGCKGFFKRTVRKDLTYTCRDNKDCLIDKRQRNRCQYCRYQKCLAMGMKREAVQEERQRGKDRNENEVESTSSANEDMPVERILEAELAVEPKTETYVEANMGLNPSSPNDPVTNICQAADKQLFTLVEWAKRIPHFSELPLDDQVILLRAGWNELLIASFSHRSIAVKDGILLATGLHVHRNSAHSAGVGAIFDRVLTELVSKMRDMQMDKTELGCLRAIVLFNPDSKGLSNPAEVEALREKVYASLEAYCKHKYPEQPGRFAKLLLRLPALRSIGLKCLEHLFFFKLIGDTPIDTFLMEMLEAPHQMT

As to `CC(C)CP(=S)(S)CC(C)C`, the result in assay [1], in assay [2] and in assay [3] was inactive. Also, the Potency result in assay [4], in assay [5], in [7], in assay [8], in assay [9] and in [10] was “inactive” throughout. For the same molecule, the Potency in assay [6] was 24.3 µM (active).
`CC(=O)[C@H]1CC[C@H]2[C@@H]3CC[C@H]4C[C@H](O)CC[C@]4(C)[C@H]3C(=O)C[C@]12C`: the Potency entry in assay [11], in [5], in [7], in [13], in assay [9] and in [14] was “inactive” in each case. In addition, the Potency result in [10] is “inactive”. In addition, the molecule was classed as inactive in assay [1], in assay [2], in assay [3], in [12], in [15] and in assay [16]. The result in assay [17], in [18] and in [19] was inactive.
Turning to `c1ccc(N2CCNCC2)cc1`, the Potency entry in [11], in [4], in assay [5], in [7], in assay [13] and in [8] was “inactive” throughout. The Potency entry in assay [9] was “inactive”. Besides, the molecule was classed as inactive in assay [2], in assay [3] and in [12].
Turning to `CCCSP(=O)(OCC)Oc1ccc(Br)cc1Cl` (stereo not drawn), the molecule was classed as inactive in assay [1], in [2], in assay [3] and in [12]. Further, the Potency entry in assay [5], in assay [6], in [7], in [8], in [9] and in assay [14] was “inactive” in each case. The Potency entry in assay [10] is “inactive”.
Turning to `CC1(C)COP(Oc2ccccc2)OC1`, the Potency entry in [11], in assay [4], in assay [5], in [6], in assay [7] and in [8] was “inactive” each time. Further, the Potency result in assay [9], in assay [14] and in [10] was “inactive” in each case. Also, the result in assay [1], in [2], in assay [3] and in [12] was inactive.
For the molecule `COC(C)(C)C`, the Potency entry in [11], in assay [4], in assay [5], in assay [7], in [13] and in assay [8] was “inactive” each time. In addition, the Potency result in assay [9], in [14] and in assay [10] was “inactive” each time. For the same molecule, the call in [1], in assay [2], in assay [3] and in assay [12] was inactive.
For `COc1ccc2c(c1OC)CN1CCc3cc4c(cc3C1C2)OCO4` (stereo not drawn), the Potency entry in [11], in assay [4], in [5], in assay [6], in [8] and in [9] was “inactive” in each case. Also, the call in [2], in assay [3] and in [12] was inactive.
For `CCOC(=O)C1(c2ccccc2)CCN(CCc2ccc(N)cc2)CC1`, the Potency entry in assay [11], in [4], in assay [5], in assay [6], in [13] and in assay [9] was “inactive” each time. Further, in [10], the Potency entry is “inactive”. For the same molecule, the outcome in assay [1], in assay [2], in assay [3] and in assay [12] was inactive.
For `CC1=NNC(=O)N(/N=C/c2cccnc2)C1`, the Potency result in assay [11], in assay [4], in [5], in assay [6], in [7] and in assay [8] was “inactive” each time. The Potency entry in assay [9] and in assay [14] was “inactive” in each case. In addition, the molecule was classed as inactive in assay [2], in assay [3] and in [12].
Consider `CN1CCC(N(Cc2ccccc2)c2ccccc2)CC1`, for which the Potency entry in assay [11], in assay [4], in assay [5], in assay [6], in assay [7] and in assay [13] was “inactive” in each case. Further, the Potency result in assay [9] is “inactive”. Moreover, the call in [1], in assay [2] and in assay [3] was inactive.
On to `Cc1nnc2n1-c1sc(CCC(=O)N3CCOCC3)cc1C(c1ccccc1Cl)=NC2`, for which the Potency entry in [11], in assay [4], in [5], in assay [6], in [7] and in assay [13] was “inactive” in each case. Also, the Potency entry in assay [9] and in assay [10] was “inactive” in each case. Also, the result in [1], in [2], in assay [3] and in assay [12] was inactive.
Consider `Oc1c(Cl)cccc1Cl`, for which the Potency entry in assay [11], in assay [4], in assay [5], in [7], in [13] and in assay [8] was “inactive” in each case. Besides, the Potency result in assay [9] and in [14] was “inactive” each time. Besides, the outcome in assay [1], in [2], in [3] and in [12] was inactive.
